MEKK2 mut-MEK5: signal of MEK5 binding to mutant human MEKK2 PB1 domain | bead flow cytometry, Alexa488-MEK5 binding to MEKK2 mutant | percent response, % at 10 µM | 290,000 compounds, 0.35% hits | AID 1530; in the data active = percent response above about 24%, passing the limit was not always enough
MEKK3 PB1 HTS: modulators (inhibitors or enhancers) of MEK5 binding to human MEKK3 PB1 domain | 290,000 compounds, 1.4% hits | bead-based flow cytometry, Alexa488-MEK5 binding to MEKK3; actives lie on both sides; 0 = blocked by unlabeled MEK5, 100 = vehicle | binding response (% of control), % at 10 µM | Q99759;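 active = binding response more than 3 SD above or below the average of its plate-row segment, actives on both sides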;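 note: Alexa488 bead fluorescence after subtracting the streptavidin-only scavenger bead signal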
dFosB activator: activators of mouse delta FosB homodimer; P13346; purified delta FosB, TAMRA-CDK5 oligo fluorescence polarization; percent of positive-control signal above neutral wells; activation, % at 25 µM; 340,000 compounds, 0.99% hits; AID 493131;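 active = mean activation above about 17%, with every replicate also reaching it, limit read from the data, passing the limit was not always enough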
Target sequence (P13346 whole entry, looked up): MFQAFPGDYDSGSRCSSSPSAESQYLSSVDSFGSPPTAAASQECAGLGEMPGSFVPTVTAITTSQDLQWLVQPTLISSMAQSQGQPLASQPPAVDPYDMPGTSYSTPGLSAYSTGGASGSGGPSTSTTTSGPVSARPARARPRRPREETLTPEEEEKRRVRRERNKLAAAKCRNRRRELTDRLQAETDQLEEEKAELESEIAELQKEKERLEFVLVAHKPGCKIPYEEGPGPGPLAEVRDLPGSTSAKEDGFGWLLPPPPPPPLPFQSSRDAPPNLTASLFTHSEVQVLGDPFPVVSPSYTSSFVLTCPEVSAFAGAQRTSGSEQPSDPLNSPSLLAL
DNA FID counter: counter-screen for HCV NS3 helicase inhibitors: DNA intercalator displacement. 290,000 compounds, 0.17% hits. DNA fluorescent intercalator displacement, fluorescence. AID 1845. inhibition, % at 7.9 µM; in the data active = inhibition above about 37%;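 note: 0% = vehicle and 100% = reference compound; higher means more ethidium bromide displaced from hairpin DNA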
MEKK2 WT-MEK5: raises or lowers MEK5 binding to wildtype human MEKK2 PB1 domain. bead flow cytometry, Alexa488-MEK5 binding to MEKK2 WT; actives lie on both sides. binding response (% of control), % at 10 µM. 290,000 compounds, 1.1% hits; in the data active = binding response below about 67% or above about 130%
MEKK2wt confirm: raises or lowers MEK5 binding to wildtype human MEKK2, retest; shares compounds with MEKK3 PB1 HTS; bead flow cytometry, Alexa488-MEK5 binding to MEKK2 WT; actives lie on both sides; binding response (% of control), % at 10 µM; 5,900 compounds, 2.4% hits; in the data active = binding response below about 16% or above about 210%; inactive = in between
MEKK2mut confirm: signal of MEK5 binding to mutant human MEKK2, retest; shares compounds with MEKK3 PB1 HTS; bead flow cytometry, Alexa488-MEK5 binding to MEKK2 mutant; percent response, % at 10 µM; 5,900 compounds, 2% hits; in the data active = percent response mostly above about 71%, no sharp cut-off; inactive = mostly below about 38%;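 note: higher means compound restores mutant binding toward wildtype level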
MEKK3 confirm: confirmation of inhibitors of MEK5 binding to human MEKK3 | shares compounds with MEKK3 PB1 HTS | bead flow cytometry, Alexa488-MEK5 binding to MEKK3; hits give low values | binding response (% of control), % at 10 µM | 5,900 compounds, 1.8% hits | AID 1894;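 active = binding response below 72% of control, or above a set upper limit, though filed actives all read lower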;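 note: 100% = DMSO only wells and 0% = binding blocked by excess unlabeled MEK5; lower values mean stronger disruption of MEK5 binding to MEKK3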
* marks the source's active call; other numbers are inactive results; ? = inconclusive; nt = not tested or not shown; [ ] = another dose, or the depositor's remark. A selection: hits, their analogues and other compounds. The true share with any hit is near 2.9%.

SMILES | MEKK2 mut-MEK5 | MEKK3 PB1 HTS | dFosB activator | DNA FID counter | MEKK2 WT-MEK5 | MEKK2wt confirm | MEKK2mut confirm | MEKK3 confirm
Cc1cc(C)c2cc3c(ccn3C3OC[C@H](O)[C@H](O)[C@H]3O)cc2n1 (stereo partly specified) | 12 | 102 | ? | 12 | 6.0*[inhibitor] | 109 | 12 | 104
Cc1ccc(C)c(NC(=O)c2cc(-c3ccccc3)nn2-c2ccccc2)c1 | -1 | 60*[inhibitor] | 2 | -16 | 96 | 110 | 6 | 103
COC(=O)c1sccc1NS(=O)(=O)c1ccccc1 | 5 | 107 | 3 | -6 | 107 | nt | nt | nt
CCCCn1c(N)c(NCC)c(=O)[nH]c1=O | -4 | 96 | -4 | 1 | 99 | nt | nt | nt
CC(C)Cc1cc(C(=O)NCc2ccco2)no1 | 9 | 109 | -2 | -2 | 92 | nt | nt | nt
O=C(CN1CCN(S(=O)(=O)c2ccc(Br)cc2)CC1)N/N=C/c1ccc(Br)s1 | -11 | 95 | -7 | -22 | 93 | nt | nt | nt
O=C(NCc1ccc2c(c1)OCO2)C(=O)NCC(c1ccco1)N1CCN(c2ccccc2)CC1 (stereo unspecified) | 15 | 136* | -14 | -2 | 119 | 97 | -10 | 101
Cc1ccc(-c2nnc(CCC(=O)NCC3C4CC5CC(C4)CC3C5)o2)s1 (stereo unspecified) | 4 | 102 | -3 | -9 | 104 | nt | nt | nt
CCOc1cccc(/C=N/NC(=O)c2cc(C3CC3)[nH]n2)c1O | 0 | 103 | 8 | -23 | 99 | nt | nt | nt
Cc1noc(/C=C/c2cccs2)c1S(=O)(=O)N1CCC(C(=O)NCCCN2CCCC(C)C2)CC1 (stereo unspecified) | 33 | 109 | -12 | 13 | 152* | 146 | 34 | 108
Cc1nc(SCC(=O)NC(C)(C#N)C2CC2)c2c(-c3cccs3)csc2n1 (stereo unspecified) | -3 | 94 | -12 | -22 | 96 | nt | nt | nt
CCCCNC(=S)Nc1ccc(-c2nc3ccc(C)cc3s2)cc1 | 0 | 134* | -5 | -12 | 105 | 105 | 3 | 107
Cc1ccc(CC(=O)N2CCN(C(=O)c3ccco3)CC2)cc1 | -14 | 49*[inhibitor] | -1 | -5 | 58 | 102 | 3 | 103
COc1cc(/C=N/n2cnnc2)ccc1OC(=O)c1ccncc1 | -9 | 56*[inhibitor] | 1 | -3 | 70 | 97 | -5 | 98
O=C(Nc1cccc(O)c1)C(Cc1ccccc1)N1C(=O)c2cccc3cccc(c23)C1=O (stereo unspecified) | 0 | 140* | ? | -12 | 101 | 98 | -3 | 102
Cc1c(CCO)c(=O)n(-c2ccccc2)n1S(=O)(=O)c1ccc(Cl)cc1 | 4 | 97 | -7 | -7 | 100 | nt | nt | nt
Cc1cccc(/C=N/c2sc3c(c2C(=O)OC(C)(C)C)CCN(C)C3)c1O | 42 | 112 | 4 | -1 | 141* | 146 | 25 | 108
CCOC(=O)c1cc2c(=O)n3ccccc3nc2n(C(C)C)c1=NC(=O)c1ccco1 | -3 | 97 | -20 | -5 | 91 | nt | nt | nt
Cc1ccc(/C=N/n2c(-c3ccc(Cl)cc3)n[nH]c2=S)o1 | 0 | 106 | -3 | -19 | 99 | nt | nt | nt
CC1CC(=O)C2=C(C1)Nc1ccccc1SC2c1ccc(F)cc1 (stereo unspecified) | 1 | 130* | -11 | -10 | 106 | 99 | 2 | 106
c1ccc(COc2ccccc2CNc2nn[nH]n2)cc1 | -9 | 67*[inhibitor] | 2 | -10 | 72 | 103 | -1 | 103
CCOc1ccc(C(C)=O)cc1COC(=O)C(C)N=C1NS(=O)(=O)c2ccccc21 (stereo unspecified) | 2 | 101 | 10 | -18 | 97 | nt | nt | nt
Cc1cc(N2CCC(N(C)C3CCCC3)CC2)nc2cc(O)ccc12 | 24* | 110 | 7 | 24 | 142* | 116 | 34 | 108
O=C1C2C3C=CC(C3)C2C(=O)N1c1ccc2ccccc2c1 (stereo unspecified) | 26* | 114 | -7 | -10 | 116 | 99 | -4 | 99
Cc1ccccc1C(=O)NNC(=O)CSc1nnc(C)n1-c1ccccc1 | -1 | 64*[inhibitor] | -2 | -6 | 96 | 100 | -12 | 97
SMILES | MEKK2 mut-MEK5 | MEKK3 PB1 HTS | dFosB activator | DNA FID counter | MEKK2 WT-MEK5 | MEKK2wt confirm | MEKK2mut confirm | MEKK3 confirm
COc1ccc(-c2cnnc(N/N=C/c3ccc(O)cc3)n2)cc1 | 0 | 128* | -15 | -8 | 117 | 102 | 3 | 100
CN(C)CCCNc1nc2sc3c(c2c(=O)n1CCc1ccccc1)CCCCC3 | 49 | 111 | -8 | 30 | 183* | 166 | 45 | 108
Cc1cc(C(=O)NCc2ccc(S(N)(=O)=O)cc2)c(C)o1 | 5 | 105 | -1 | -4 | 107 | nt | nt | nt
Cc1cc2c([nH]c3ccccc32)c(C)n1 | 13 | 107 | -5 | 16 | 114 | nt | nt | nt
COC(=O)CCCC1=CC2=CC(=O)C(C)(OC(=O)c3cccs3)C(=O)C2=CN1C1CC1 (stereo unspecified) | 4 | 122 | -4 | nt | 142* | 100 | -2 | 103
COCCN(Cc1cn[nH]c1-c1ccc2cc(OC)ccc2c1)C(C)C | -1 | 104 | -7 | 16 | 108 | nt | nt | nt
CCN(CC)S(=O)(=O)c1ccc(OC)c(NC(=O)Cn2cnc3c2c(=O)n(C)c(=O)n3C)c1 | -13 | 95 | -9 | -5 | 83 | nt | nt | nt
Cc1ccc2cc(CN(CCN3CCOCC3)Cc3nnnn3Cc3ccco3)c(=O)[nH]c2c1C | -69 | 2.0*[inhibitor] | -6 | -14 | 2.0*[inhibitor] | 106 | 5 | 103
Cc1cc(N2C(=O)C3CC=CC(C)C3C2=O)no1 (stereo unspecified) | 3 | 110 | -4 | 0 | 103 | nt | nt | nt
CC(C)C(NC(=O)C1CCCCC1)C(=O)Nc1ccccn1 (stereo unspecified) | 25* | 101 | -7 | -10 | 106 | 90 | -4 | 99
CCOc1ccc2nc(C)cc(C(=O)O)c2c1 | -23 | 0.0*[inhibitor] | 0 | 7 | -7.0*[inhibitor] | 120 | 12 | 100
COc1ccc(Cn2c(-c3ccc(Br)cc3)c[n+]3ccccc23)cc1 | 36 | 110 | 0 | 8 | 140* | 118 | 11 | 106
CCOc1ccc(-n2nnnc2SCC(=O)Nc2cccc(O)c2)cc1 | 11 | 113 | -2 | -12 | 113 | nt | nt | nt
CCCCCCc1cc2cc(S(=O)(=O)c3ccc(F)cc3)c(=O)oc2cc1O | 0 | 138* | 6 | -6 | 103 | 105 | -1 | 104
Cc1ccc(N=Nc2cc(C)ccc2O)c(C)c1 | -42 | 5.0*[inhibitor] | 5 | 3 | 8.0*[inhibitor] | 105 | -5 | 101

From PubChem
